Reference: PubChem BioAssay (NCI)
The panel holds about 83,000 compounds, 20% with a hit somewhere; the sample as a whole holds those more often.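 Compound tested at a single concentration for 48 hours in 96-well plates; a percent growth value below 10 was scored as active.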 Values without a mark were called inactive. Calls of active or inactive are those of the source.

Experiments:
Assay in all cases: NCI-60 one-dose screen, 48 h (100 = growth as untreated, 0 = no growth, -100 = all killed)
Conditions in all cases: 10 µM unless noted
RPMI-8226 leukemia = tested on: RPMI-8226 leukemia
OVCAR-8 ovarian = tested on: OVCAR-8 ovarian
OVCAR-5 ovarian = tested on: OVCAR-5 ovarian
OVCAR-4 ovarian = tested on: OVCAR-4 ovarian
SK-OV-3 ovarian = tested on: SK-OV-3 ovarian
IGROV1 ovarian = tested on: IGROV1 ovarian
OVCAR-3 ovarian = tested on: OVCAR-3 ovarian
HS 578T breast = tested on: HS 578T breast
NCI/ADR-RES ovarian = tested on: NCI/ADR-RES ovarian
T-47D breast = tested on: T-47D breast
BT-549 breast = tested on: BT-549 breast
MDA-MB-435 melanoma = tested on: MDA-MB-435 melanoma
SW-620 colon = tested on: SW-620 colon
MCF7 breast = tested on: MCF7 breast
HCT-116 colon = tested on: HCT-116 colon
HCC-2998 colon = tested on: HCC-2998 colon
KM12 colon = tested on: KM12 colon

| Compound | growth (RPMI-8226 leukemia) [%] | growth (OVCAR-8 ovarian) [%] | growth (OVCAR-5 ovarian) [%] | growth (OVCAR-4 ovarian) [%] | growth (SK-OV-3 ovarian) [%] | growth (IGROV1 ovarian) | growth (OVCAR-3 ovarian) [%] | growth (HS 578T breast) [%] | growth (NCI/ADR-RES ovarian) [%] | growth (T-47D breast) [%] | growth (BT-549 breast) [%] | growth (MDA-MB-435 melanoma) [%] | growth (SW-620 colon) [%] | growth (MCF7 breast) | growth (HCT-116 colon) | growth (HCC-2998 colon) | growth (KM12 colon) [%] |
| --- | --- | --- | --- | --- | --- | --- | --- | --- | --- | --- | --- | --- | --- | --- | --- | --- | --- |
| CC(=O)Nc1ccc(/C=C2\SC(=S)N(/C=C(\C(C)=O)C(N)=O)C2=O)cc1 | 83.9 | 92.8 | 98.7 | 99.4 | 86.9 | 105% | 105 | 95.7 | 100 | 87.5 | 92.3 | 89.6 | 96.9 | 96.4% | 92.2% | 94.4% | 101 |
| O=c1n(CC2CO2)c(=O)n(CC2CO2)n1CC1CO1 (stereo unspecified) | 57.5 | 75 | 130 | 85.2 | 49.2 | -4.87% (active) | 72.7 | 90.5 | 65.5 | 52.4 | 54.4 | 90.4 | 66.3 | 31% | 57.7% | 75.2% | 84.4 |
| S=c1nc2[nH]c3ccccc3c2n[nH]1 | 74.2 | 97.4 | 93.6 | 102 | 89.3 | 103% | 88.6 | 80.2 | 102 | 88.2 | 102 | 107 | 95 | 92.2% | 96.4% | 102% | 130 |
| O=C(NCc1ccccc1)/C(=C/c1ccccc1)NC(=O)c1ccccc1 | 96.5 | 97.1 | 123 | 115 | 102 | 104% | 117 | 99.2 | 104 | 110 | – | – | 102 | 96.6% | 107% | 102% | 101 |
| Nc1nc2nnc(-c3ccccc3)c(-c3ccccc3)n2n1 | 50.7 | 101 | 86.3 | 101 | 102 | 127% | 185 | 88.9 | 97.2 | 84.7 | 103 | 106 | 97.9 | 98.7% | 102% | 93.1% | 132 |
| Cc1cc(C)cc(OCC(=O)O)c1 | 108 | 100 | 94.6 | 113 | 101 | – | 124 | 105 | 105 | 96.6 | 97.9 | 104 | 109 | 97.7% | 96.9% | 102% | 110 |
| Cc1ccc(S(N)(=O)=O)cc1Cl | 103 | 105 | 103 | 115 | 110 | 109% | 115 | 117 | 117 | 102 | 77.9 | – | 114 | 96.3% | 104% | 116% | 112 |
| Cc1cccc(C)c1NC(=S)/N=C\c1c(O)[nH]c(=O)[nH]c1=O | 98.3 | 108 | 109 | 104 | 94 | 101% | 111 | 92 | 108 | 104 | 93.9 | 107 | 105 | 93.6% | 106% | 102% | 103 |
| CC(CO)(CO)C(=O)O | 97.2 | 111 | 98.2 | 105 | 105 | 126% | 106 | 98.8 | 103 | 95.5 | 109 | 105 | – | – | 102% | 94.6% | 106 |
| CCCCn1cnc2c(=O)[nH]cnc21 | 108 | 115 | 98.7 | 113 | 104 | 115% | 113 | 115 | 113 | 97.8 | 105 | 100 | – | 98.2% | 107% | 117% | 132 |
| CN1C(=O)NC(c2ccc(Cl)cc2)(c2ccc(Cl)cc2)C1=O | 84.2 | 102 | 112 | 96.4 | 115 | 91% | 104 | 90.4 | 86.8 | 94.2 | – | 97.3 | 103 | – | 88.2% | 101% | 87.9 |
| CN1CCCN(C(c2ccccc2)c2ccc(Cl)cc2)CC1 (stereo unspecified) | 101 | 105 | 98.8 | 84.2 | 110 | – | 104 | 86.3 | 94 | 87.1 | 94.5 | 89.6 | – | 80.6% | 96.9% | 98.9% | 101 |
| CC(=O)N(C)N=Nc1ccc(C)cc1 | – | 112 | 83.1 | 102 | 110 | 152% | 103 | 95.1 | 99.1 | 102 | 90.1 | 103 | 98.6 | 106% | 101% | 91.5% | 118 |
| O=C1C=C(c2ccccc2)C(O)(c2ccccc2)C1 (stereo unspecified) | 98.1 | 106 | 93.6 | – | 101 | 107% | 112 | 109 | 104 | 90.6 | – | – | 108 | 98.2% | 98.4% | 122% | 107 |
| C(=C\c1ccncc1)/c1ccncc1 | – | 121 | 114 | 92.4 | 120 | – | 169 | 114 | 98 | 129 | 91.2 | 110 | 104 | 128% | 115% | 99.3% | 112 |
| Cc1cccc(-[n+]2noc(N)n2)c1 | 68.5 | 100 | 99.2 | 84 | 86.3 | – | 77 | 129 | 84.8 | 59 | – | 83.7 | – | 76% | 82.2% | 79% | 70.2 |
| CCNc1ccc2ccccc2c1N=Nc1ccc(N=Nc2ccccc2)cc1 | – | 104 | 93.1 | 98.4 | 97.4 | 0.773% (active) | 109 | 110 | 109 | 84.7 | 120 | 110 | 99.8 | 85.2% | 72% | 110% | 105 |
| Nc1ncnc(Nc2ccccc2)n1 | 96.7 | 106 | 105 | 109 | 117 | – | 117 | 102 | 111 | 96.3 | – | 107 | 101 | 101% | 118% | – | 120 |
| COC1=C(OC)C(=O)C(SC/C=C(\C)CCCC(C)CCCC(C)CCCC(C)C)=CC1=O (stereo unspecified) | – | 18.7 | 25.7 | – | 45.4 | -9.75% (active) | 13.6 | 63.6 | 11.6 | 12.5 | – | 18.5 | 18.7 | 4.9% (active) | 9.93% (active) | -4.48% (active) | 11.6 |
| Oc1cc(O)c2c(c1)O[C@H](c1ccc(O)c(O)c1)[C@@H](O)C2 | – | 98 | 100 | – | 109 | 103% | – | 117 | 101 | 104 | 100 | – | – | 104% | 109% | 108% | – |
| S=C=Nc1ccc2ccccc2c1 | 103 | 105 | 107 | – | – | 117% | 114 | 104 | 102 | 108 | 96.2 | 101 | 105 | – | 103% | 95.7% | 104 |
